The results in this text go back to ChEMBL document CHEMBL4808148, “HDAC6 screening dataset using tau-based substrate in an enzymatic assay yields selective inhibitors and activators” (2021).

The whole screen tested about 5,600 compounds, of which about 390 (7%) showed an effect of 50% or more. What follows is part of a selection rich in strong results, with near analogues and random picks from the rest.

This assay addresses T1, Protein deacetylase HDAC6 (Homo sapiens) (UniProt Q9UBN7).
T1 sequence (whole entry): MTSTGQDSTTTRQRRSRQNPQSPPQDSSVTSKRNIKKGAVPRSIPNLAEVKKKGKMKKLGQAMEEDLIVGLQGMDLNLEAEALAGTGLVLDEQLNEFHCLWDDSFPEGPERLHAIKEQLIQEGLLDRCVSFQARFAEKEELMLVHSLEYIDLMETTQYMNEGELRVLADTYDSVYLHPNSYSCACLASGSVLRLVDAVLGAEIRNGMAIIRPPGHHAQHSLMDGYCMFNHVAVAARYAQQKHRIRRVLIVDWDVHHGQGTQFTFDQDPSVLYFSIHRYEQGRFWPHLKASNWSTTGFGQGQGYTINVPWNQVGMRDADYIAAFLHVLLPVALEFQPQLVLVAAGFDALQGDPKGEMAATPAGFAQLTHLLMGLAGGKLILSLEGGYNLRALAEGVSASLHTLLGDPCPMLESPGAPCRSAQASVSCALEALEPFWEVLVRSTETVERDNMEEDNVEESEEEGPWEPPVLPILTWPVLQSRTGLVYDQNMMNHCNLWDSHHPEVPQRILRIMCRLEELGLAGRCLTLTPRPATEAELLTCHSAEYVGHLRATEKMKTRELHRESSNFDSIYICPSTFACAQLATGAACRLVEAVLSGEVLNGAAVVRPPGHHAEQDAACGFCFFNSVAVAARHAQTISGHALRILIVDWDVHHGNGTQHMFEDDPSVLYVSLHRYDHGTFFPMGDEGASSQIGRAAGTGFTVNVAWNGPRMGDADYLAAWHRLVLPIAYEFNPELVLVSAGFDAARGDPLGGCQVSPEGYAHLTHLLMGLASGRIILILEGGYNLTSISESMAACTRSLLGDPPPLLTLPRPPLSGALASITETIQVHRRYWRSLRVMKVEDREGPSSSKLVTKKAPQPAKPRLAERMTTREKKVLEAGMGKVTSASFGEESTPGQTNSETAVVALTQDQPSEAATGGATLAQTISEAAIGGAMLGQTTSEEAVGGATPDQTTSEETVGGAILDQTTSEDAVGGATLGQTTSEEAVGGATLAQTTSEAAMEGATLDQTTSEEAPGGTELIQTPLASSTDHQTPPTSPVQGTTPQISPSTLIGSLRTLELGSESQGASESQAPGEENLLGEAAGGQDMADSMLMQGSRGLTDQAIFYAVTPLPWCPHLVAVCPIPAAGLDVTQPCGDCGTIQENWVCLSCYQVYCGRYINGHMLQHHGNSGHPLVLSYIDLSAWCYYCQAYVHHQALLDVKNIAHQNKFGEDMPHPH
The note with it: at 10 µM.
In the case of `O=c1c(O)c(-c2cc(O)c(O)c(O)c2)oc2cc(O)cc(O)c12`, the inhibition (commonly the drop in the measured response relative to a control, in per cent) came out at 100%. On to `CC1CCN(C(c2ccc(F)cc2)c2ccc(C(C)C(=O)O)cc2-c2ccc(C(F)(F)F)cc2)CC1` (configuration not stated), for which the inhibition was determined as 27.9%. Regarding `CN1C(=O)/C(=C2/C(=O)Nc3ccccc32)c2ccccc21`, the inhibition was determined as 32.9%. With `COc1ccc(CC(=O)NC(N/C(=N/C#N)Nc2cccc3ncccc23)C(C)(C)C)cc1OC` (configuration not stated) the figure was 17.5%; with `Nc1nc(OCC2CCCCC2)c2nc[nH]c2n1`, 33.5%. With `COc1c(OCCCN2CCOCC2)ccc2c1N=C(NC(=O)c1cnc(N)nc1)N1CCN=C21` the figure was 8.29%; with `CCCCc1oc2ccc(NS(C)(=O)=O)cc2c1C(=O)c1ccc(OCCCN(CCCC)CCCC)cc1`, 18.6%; with `CS(=O)(=O)c1ccc(-c2cnc(NCc3ccco3)n3cnnc23)cc1`, 7.67%.

As for `CCn1cc(C(=O)O)c(=O)c2ccc(-c3ccncc3)cc21`, the inhibition turned out to be 30.6%.

As to `COc1ccccc1Oc1c(NS(=O)(=O)c2ccc(C(C)(C)C)cc2)nc(-c2ncccn2)nc1OCCO`, the inhibition worked out at 22.5%. In the case of `CN1c2c([nH]c(N)nc2=O)NC[C@@H]1CNc1ccc(C(=O)N[C@@H](CCC(=O)O)C(=O)O)cc1`, the inhibition was 11.1%. Regarding `CN[C@H](C(=O)N[C@H](C(=O)N(C)[C@H](/C=C(\C)C(=O)O)C(C)C)C(C)(C)C)C(C)(C)c1ccccc1`, the inhibition was -3.5%. Consider `c1ccc(-c2ccc(CNc3nc(-c4ccccn4)nnc3-c3ccccc3)cc2)cc1`, for which the inhibition is 58.9%. On to `CC(C)NC(=O)COc1cccc(-c2nc(Nc3ccc4[nH]ncc4c3)c3ccccc3n2)c1`, for which the inhibition was 4.77%. With `CCc1ccc(OCc2ccccc2C(=O)Nc2ccc3nc(C)cc(N)c3c2)cc1` the figure was 80.4%; with `OC[C@H]1O[C@@H]2O[C@H]3[C@H](O)[C@@H](O)[C@@H](O[C@H]4[C@H](O)[C@@H](O)[C@@H](O[C@H]5[C@H](O)[C@@H](O)[C@@H](O[C@H]6[C@H](O)[C@@H](O)[C@@H](O[C@H]7[C@H](O)[C@@H](O)[C@@H](O[C@H]8[C@H](O)[C@@H](O)[C@@H](O[C@H]1[C@H](O)[C@H]2O)O[C@@H]8CO)O[C@@H]7CO)O[C@@H]6CO)O[C@@H]5CO)O[C@@H]4CO)O[C@@H]3CO`, -4.02%; with `O=C(O)c1cc(C(=O)O)c(C(=O)N(Cc2cccc(Oc3ccccc3)c2)[C@H]2CCCc3ccccc32)cc1C(=O)O`, 7.63%. In the case of `Oc1ccc(Nc2nc(-c3ccc(Cl)cc3)cs2)cc1`, the inhibition turned out to be 20.2%. For the molecule `O=C1Nc2ccc(I)cc2C1=Cc1cc(Br)c(O)c(Br)c1`, the inhibition was determined as 72.9%. With `Nc1nnc(Sc2ncc([N+](=O)[O-])s2)s1` the figure was 34.9%; with `CC(=O)Oc1ccccc1C(=O)Oc1ccccc1C(=O)O`, 41%; with `N[C@H](C(=O)O)c1ccc(O)c(C(=O)O)c1`, -8.79%.

`CCNC(=O)/C=C/c1cccc(Br)c1`: the inhibition is 54.9%. Regarding `N[C@H]1CCN(O)C1=O`, the inhibition came to -4.15%. With `CN[C@@H]1[C@H](OC2[C@H](O[C@H]3[C@H](O)[C@@H](O)[C@H](N=C(N)N)[C@@H](O)[C@@H]3N=C(N)N)O[C@@H](C)[C@]2(O)C=O)O[C@@H](CO)[C@H](O)[C@H]1O` (some centres not stated) the figure was 17.6%; with `c1ccc(CNCc2ccc(CN3CCCNCCNCCCNCC3)cc2)nc1`, -1.23%. As to `CC(O)CCCCn1c(=O)c2c(ncn2C)n(C)c1=O` (configuration not stated), the inhibition amounted to 14.8%. On to `CCCCCCNC(=O)n1cc(F)c(=O)[nH]c1=O`, for which the inhibition is 5.48%. On to `N#CC(c1ccnc(OCc2ccc(CN3CCOCC3)cc2)n1)c1nc2ccccc2s1` (configuration not stated), for which the inhibition turned out to be 73.7%. With `Cc1coc2c1C(=O)C(=O)c1c-2ccc2c(C)cccc12` the figure was 93.9%; with `CC(=O)c1c(C)c2cnc(Nc3ccc(N4CCNCC4)cn3)nc2n(C2CCCC2)c1=O`, 3.93%; with `Cn1nccc1Nc1nccc(-c2ccn([C@H](CO)c3ccc(Cl)c(F)c3)c(=O)c2)n1`, 26.5%.

`COc1ccc(-c2cc(=O)c3c(OC)c(OC)c(OC)c(OC)c3o2)cc1`: the inhibition amounted to 44.4%.

As for `Nc1ccc(C(=O)NCC(=O)O)cc1`, the inhibition came out at 6.74%.

On to `COc1cc(N2CCC(O)CC2)ccc1Nc1cc(Nc2ccccc2S(=O)(=O)C(C)C)c2cc[nH]c2n1`, for which the inhibition is 12.8%. Turning to `Cc1[nH]c(/C=C2\C(=O)Nc3ccc(F)cc32)c(C)c1C(=O)NC[C@H](O)CN1CCOCC1`, the inhibition was found to be 34%. With `c1ccc2c(c1)CCC[C@H]2Nc1nc2ccccc2[nH]1`, the inhibition is 96.9%. With `CC(CNS(=O)(=O)C(C)C)c1ccc(-c2ccc(C#N)cc2)cc1` (configuration not stated), the inhibition turned out to be 23.9%. Then `O=C1Nc2ccccc2/C1=C1/Nc2ccccc2/C1=N\O`, with 100%; and `COc1cccc([C@@H](C)NCCCc2ccccc2Cl)c1`, with 2.6%.

For the molecule `CNC(=O)c1cc2c(cn1)[nH]c1ccccc12`, the inhibition turned out to be 71.2%.

Take `COC(=O)c1cnn(-c2ccc(F)cc2F)c1/C=N/NC(=S)NC(C)(C)C`: the inhibition was 0.12%. Turning to `O=[N+]([O-])c1cc([N+](=O)[O-])c(/C=C/c2ccc(Cl)c(Cl)c2)cc1/C=C/c1ccc(Cl)c(Cl)c1`, the inhibition was 7.35%. Take `CC(C)Cc1ccc(C(C)C(=O)NO)cc1` (configuration not stated): the inhibition is 49.7%. For `O=C(N/N=C/c1ccc(O)c(O)c1)c1cc2ccccc2cc1O`, the inhibition was 59.7%. `CO/N=C(/C(=O)N[C@@H]1C(=O)N2C(C(=O)O)=C(CSc3nc(=O)c(O)nn3C)CS[C@H]12)c1csc(N)n1`: the inhibition worked out at -3.44%.

As for `CCOc1cc(C(=O)Nc2ccc(Cl)c(-c3nc4ccccc4[nH]3)c2)cc(OCC)c1OCC`, the inhibition was 11.9%. Take `O=C1c2c(O)cccc2Cc2cccc(O)c21`: the inhibition stood at 3.84%. For the molecule `O=C1CC2(CCCC2)CC(=O)N1CCNCC1COc2ccccc2O1` (configuration not stated), the inhibition is 5.51%. On to `CC(N)CCCC(C)(C)O` (configuration not stated), for which the inhibition turned out to be 6.48%. Then `CC1(C)C(/C=C/C=C/C=C/C=C2\N(CCCCS(=O)(=O)O)c3ccc4ccccc4c3C2(C)C)=[N+](CCCCS(=O)(=O)[O-])c2ccc3ccccc3c21`, with 21.1%; and `OCCN1CCN(CCCN2c3ccccc3Sc3ccc(Cl)cc32)CC1`, with 36.5%.
